# About 79,000 compounds went through this panel and 15% of them were active in at least one assay; those are over-represented in the sample as a whole. Unmarked numbers belong to inactive results. The source made the active and inactive calls. No stated cut-off is given here; in the data, active means growth inhibition above about 70%; inactive means the rest.
# Columns and labels:
# [1] = NCI Yeast Anticancer Drug Screen. Data for the sgs1 strain (AID 173);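 further: 0% = growth of vehicle-only control cultures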; settings: S. cerevisiae sgs1 mutant, active compounds read high
# Method in brief: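 Compounds applied to genetically altered yeast; growth compared with vehicle-treated cultures to give % inhibition.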
# [2] = NCI Yeast Anticancer Drug Screen. Data for the mlh1 rad18 strain (AID 175); settings: S. cerevisiae mlh1 rad18 strain growth inhibition, active compounds read high
# Method in brief: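 Cells of a genetically altered yeast strain, deficient in DNA damage repair, were treated with compound. Their growth was then compared with that of vehicle-treated cultures to give inhibition.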
# [3] = NCI Yeast Anticancer Drug Screen. Data for the rad18 strain (AID 177); settings: S. cerevisiae rad18 mutant growth inhibition, active compounds read high
# Method in brief: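 Compounds are applied to a repair-deficient yeast strain, and growth is compared with that of vehicle-treated cultures to give percent inhibition.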
# [4] = NCI Yeast Anticancer Drug Screen. Data for the wt1 strain (AID 149);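 further: 0% = growth of vehicle-treated wt1 cultures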; settings: S. cerevisiae wt1 strain (SPY 50644) growth inhibition, active compounds read high
# Method in brief: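 Yeast wt1 strain exposed to compounds; growth inhibition measured relative to vehicle-treated controls.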
# [5] = NCI Yeast Anticancer Drug Screen. Data for the rad50EPP+ strain (AID 151);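 further: 0% = growth of vehicle-treated control cultures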; settings: S. cerevisiae rad50 mutant strain, active compounds read high
# Method in brief: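 rad50EPP+ yeast treated with test compounds. Readout: growth vs vehicle control.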
# [6] = NCI Yeast Anticancer Drug Screen. Data for the mgt1 strain (AID 153); settings: S. cerevisiae mgt1 mutant growth inhibition, active compounds read high
# Method in brief: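 Growth inhibition relative to vehicle controls was scored for the mgt1 yeast strain after compound exposure.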
# [7] = NCI Yeast Anticancer Drug Screen. Data for the rad50 strain (AID 155);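 further: 0% = growth of vehicle-only cultures of the same strain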; settings: S. cerevisiae rad50 strain growth inhibition, active compounds read high
# Method in brief: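 Yeast carrying a defined DNA repair defect were exposed to test compounds, and growth was compared with vehicle-treated controls to give percent inhibition.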
# [8] = NCI Yeast Anticancer Drug Screen. Data for the mec2-1 strain (AID 157); settings: S. cerevisiae mec2-1 strain, active compounds read high
# Method in brief: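 Growth inhibition is read against vehicle-treated controls after compound exposure of the mec2-1 yeast strain, which is defective in DNA damage repair or cell cycle control.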
# [9] = NCI Yeast Anticancer Drug Screen. Data for the rad14 strain (AID 159);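 further: 0% = growth of vehicle-treated control cultures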; settings: S. cerevisiae rad14 strain growth inhibition, active compounds read high
# Method in brief: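 Yeast cells carrying a defined DNA-repair defect were exposed to compounds, and growth inhibition was calculated relative to vehicle-treated control cultures.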
# [10] = NCI Yeast Anticancer Drug Screen. Data for the sgs1 mgt1 strain (AID 161);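 further: 0% = growth of cultures given vehicle only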; settings: S. cerevisiae sgs1 mgt1 strain, active compounds read high
# Method in brief: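 Percent growth inhibition was derived by comparing compound-exposed mutant yeast with vehicle-exposed cultures. The strain carries alterations in DNA damage repair.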
# [11] = NCI Yeast Anticancer Drug Screen. Data for the CLN2oe strain (AID 163);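 further: 0% = growth of vehicle-only control cultures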; settings: S. cerevisiae CLN2oe strain, active compounds read high
# Method in brief: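 Compound-treated yeast; growth vs vehicle ctrl = % inhibition. Genetically altered strain (cell-cycle control).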
# [12] = NCI Yeast Anticancer Drug Screen. Data for the cln2 rad14 strain (AID 165);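 further: 0% = growth equal to vehicle treated cultures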; settings: S. cerevisiae cln2 rad14 strain, active compounds read high
# Method in brief: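 Growth inhibition, relative to vehicle-treated controls, is the read-out. The test organism is a yeast strain with defined genetic alterations, cln2 rad14.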
# [13] = NCI Yeast Anticancer Drug Screen. Data for the wt2 strain (AID 169);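 further: 0% = growth of vehicle-treated yeast cultures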; settings: S. cerevisiae wt2 strain growth inhibition, active compounds read high
# Method in brief: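 Compound exposure of yeast; growth compared with vehicle controls; inhibition reported.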
# [14] = NCI Yeast Anticancer Drug Screen. Data for the mlh1 strain (AID 171);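 further: 0% = growth of vehicle-treated control cultures of the same strain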; settings: S. cerevisiae mlh1 strain growth inhibition, active compounds read high
# Method in brief: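 Compounds are applied to a genetically altered yeast strain, and its growth is compared with that of vehicle-treated cultures to give percent inhibition.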
# [15] = NCI Yeast Anticancer Drug Screen. Data for the bub3 strain (AID 167); settings: S. cerevisiae bub3 mutant strain, active compounds read high
# Method in brief: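 Compounds were applied to a genetically altered yeast strain carrying a cell-cycle control defect. Growth inhibition was scored against vehicle-treated controls.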
# [16] = at 5.0 µM (retest, dose inferred, filed as 0.5)
# [17] = at 50.0 µM (retest, dose inferred, filed as 5.0)
structure (smiles),measurement,setting,value
O=C(CCCN1CCC2(CC1)OC(=O)N(c1ccccc1)C2=O)c1ccccc1,growth inhibition,[1]; at 33.0 µM,72% (active)
same,growth inhibition,[1]; at 100.0 µM,75% (active)
same,growth inhibition,[2]; [16],23%
same,growth inhibition,[2]; [17],78% (active)
same,growth inhibition,[2]; at 50.0 µM,72.9% (active)
same,growth inhibition,[3]; at 1.2 µM,63%
same,growth inhibition,[3]; at 3.7 µM,70% (active)
same,growth inhibition,[3]; at 11.0 µM,78% (active)
same,growth inhibition,[3]; at 33.0 µM,80% (active)
same,growth inhibition,[3]; at 100.0 µM,77% (active)
Cc1ccc(N(C=O)c2c([N+](=O)[O-])cc([N+](=O)[O-])c3c2=[N+]([O-])CN=3)cc1,growth inhibition,[4]; at 1.2 µM,3%
same,growth inhibition,[4]; at 3.7 µM,23%
same,growth inhibition,[4]; at 11.0 µM,20%
same,growth inhibition,[4]; at 33.0 µM,89% (active)
same,growth inhibition,[4]; at 100.0 µM,98% (active)
same,growth inhibition,[5]; at 1.2 µM,35%
same,growth inhibition,[5]; at 3.7 µM,51%
same,growth inhibition,[5]; at 11.0 µM,84% (active)
same,growth inhibition,[5]; at 33.0 µM,95% (active)
same,growth inhibition,[5]; at 100.0 µM,97% (active)
same,growth inhibition,[6]; at 1.2 µM,10%
same,growth inhibition,[6]; at 3.7 µM,-1%
same,growth inhibition,[6]; at 11.0 µM,52%
same,growth inhibition,[6]; at 33.0 µM,96% (active)
same,growth inhibition,[6]; at 100.0 µM,98% (active)
same,growth inhibition,[7]; at 1.2 µM,9%
same,growth inhibition,[7]; at 3.7 µM,18%
same,growth inhibition,[7]; [16],13%
same,growth inhibition,[7]; at 11.0 µM,25%
same,growth inhibition,[7]; at 33.0 µM,92% (active)
same,growth inhibition,[7]; [17],83% (active)
same,growth inhibition,[7]; at 50.0 µM,71.5% (active)
same,growth inhibition,[7]; at 100.0 µM,98% (active)
same,growth inhibition,[8]; at 1.2 µM,8%
same,growth inhibition,[8]; at 3.7 µM,19%
same,growth inhibition,[8]; [16],6%
same,growth inhibition,[8]; at 11.0 µM,32%
same,growth inhibition,[8]; at 33.0 µM,95% (active)
same,growth inhibition,[8]; [17],91% (active)
same,growth inhibition,[8]; at 50.0 µM,27.6%
same,growth inhibition,[8]; at 100.0 µM,98% (active)
same,growth inhibition,[9]; at 1.2 µM,-15%
same,growth inhibition,[9]; at 3.7 µM,1%
same,growth inhibition,[9]; at 11.0 µM,30%
same,growth inhibition,[9]; at 33.0 µM,94% (active)
same,growth inhibition,[9]; at 100.0 µM,97% (active)
same,growth inhibition,[10]; [16],12%
same,growth inhibition,[10]; [17],84% (active)
same,growth inhibition,[10]; at 50.0 µM,58.8%
same,growth inhibition,[11]; at 1.2 µM,-3%
same,growth inhibition,[11]; at 3.7 µM,8%
same,growth inhibition,[11]; at 11.0 µM,34%
same,growth inhibition,[11]; at 33.0 µM,95% (active)
same,growth inhibition,[11]; at 100.0 µM,98% (active)
same,growth inhibition,[12]; [16],28%
same,growth inhibition,[12]; [17],81% (active)
same,growth inhibition,[12]; at 50.0 µM,31.6%
same,growth inhibition,[13]; at 1.2 µM,9%
same,growth inhibition,[13]; at 3.7 µM,17%
same,growth inhibition,[13]; at 11.0 µM,46%
same,growth inhibition,[13]; at 33.0 µM,90% (active)
same,growth inhibition,[13]; at 100.0 µM,98% (active)
same,growth inhibition,[14]; at 1.2 µM,-1%
same,growth inhibition,[14]; at 3.7 µM,6%
same,growth inhibition,[14]; at 11.0 µM,48%
same,growth inhibition,[14]; at 33.0 µM,94% (active)
same,growth inhibition,[14]; at 100.0 µM,98% (active)
same,growth inhibition,[1]; at 1.2 µM,16%
same,growth inhibition,[1]; at 3.7 µM,21%
same,growth inhibition,[1]; at 11.0 µM,51%
same,growth inhibition,[1]; at 33.0 µM,89% (active)
same,growth inhibition,[1]; at 100.0 µM,98% (active)
same,growth inhibition,[2]; [16],12%
same,growth inhibition,[2]; [17],98% (active)
same,growth inhibition,[2]; at 50.0 µM,41.3%
same,growth inhibition,[3]; at 1.2 µM,0%
same,growth inhibition,[3]; at 3.7 µM,14%
same,growth inhibition,[3]; at 11.0 µM,47%
same,growth inhibition,[3]; at 33.0 µM,91% (active)
same,growth inhibition,[3]; at 100.0 µM,98% (active)
CC(O)CN1C(=O)c2cccc3cc([N+](=O)[O-])cc(c23)C1=O (stereo not given),growth inhibition,[4]; at 1.2 µM,-7%
same,growth inhibition,[4]; at 3.7 µM,5%
same,growth inhibition,[4]; at 11.0 µM,1%
same,growth inhibition,[4]; at 33.0 µM,-3%
same,growth inhibition,[4]; at 100.0 µM,0%
same,growth inhibition,[5]; at 1.2 µM,10%
same,growth inhibition,[5]; at 3.7 µM,8%
same,growth inhibition,[5]; at 11.0 µM,18%
same,growth inhibition,[5]; at 33.0 µM,55%
same,growth inhibition,[5]; at 100.0 µM,60%
same,growth inhibition,[6]; at 1.2 µM,-23%
same,growth inhibition,[6]; at 3.7 µM,4%
same,growth inhibition,[6]; at 11.0 µM,6%
same,growth inhibition,[6]; at 33.0 µM,15%
same,growth inhibition,[6]; at 100.0 µM,23%
same,growth inhibition,[7]; at 1.2 µM,-2%
same,growth inhibition,[7]; at 3.7 µM,27%
same,growth inhibition,[7]; [16],56%
same,growth inhibition,[7]; at 11.0 µM,75% (active)
same,growth inhibition,[7]; at 33.0 µM,88% (active)
same,growth inhibition,[7]; [17],78% (active)
same,growth inhibition,[7]; at 50.0 µM,50.9%
same,growth inhibition,[7]; at 100.0 µM,91% (active)
same,growth inhibition,[8]; at 1.2 µM,-17%
same,growth inhibition,[8]; at 3.7 µM,-11%
same,growth inhibition,[8]; [16],-16%
same,growth inhibition,[8]; at 11.0 µM,2%
same,growth inhibition,[8]; at 33.0 µM,34%
same,growth inhibition,[8]; [17],65%
same,growth inhibition,[8]; at 50.0 µM,67.4%
same,growth inhibition,[8]; at 100.0 µM,42%
same,growth inhibition,[9]; at 1.2 µM,2%
same,growth inhibition,[9]; at 3.7 µM,12%
same,growth inhibition,[9]; at 11.0 µM,14%
same,growth inhibition,[9]; at 33.0 µM,19%
same,growth inhibition,[9]; at 100.0 µM,21%
same,growth inhibition,[11]; at 1.2 µM,20%
same,growth inhibition,[11]; at 3.7 µM,0%
same,growth inhibition,[11]; at 11.0 µM,-2%
same,growth inhibition,[11]; at 33.0 µM,-5%
same,growth inhibition,[11]; at 100.0 µM,-5%
same,growth inhibition,[12]; [16],5%
same,growth inhibition,[12]; [17],33%
same,growth inhibition,[12]; at 50.0 µM,13.4%
same,growth inhibition,[15]; at 1.2 µM,-8%
same,growth inhibition,[15]; at 3.7 µM,-6%
same,growth inhibition,[15]; [16],8%
same,growth inhibition,[15]; at 11.0 µM,-11%
same,growth inhibition,[15]; at 33.0 µM,-21%
same,growth inhibition,[15]; [17],32%
same,growth inhibition,[15]; at 50.0 µM,39.4%
same,growth inhibition,[15]; at 100.0 µM,-30%
same,growth inhibition,[13]; at 1.2 µM,-27%
same,growth inhibition,[13]; at 3.7 µM,-18%
same,growth inhibition,[13]; at 11.0 µM,-13%
same,growth inhibition,[13]; at 33.0 µM,-12%
same,growth inhibition,[13]; at 100.0 µM,2%
same,growth inhibition,[14]; at 1.2 µM,5%
same,growth inhibition,[14]; at 3.7 µM,4%
same,growth inhibition,[14]; at 11.0 µM,14%
same,growth inhibition,[14]; at 33.0 µM,50%
same,growth inhibition,[14]; at 100.0 µM,47%
same,growth inhibition,[1]; at 1.2 µM,-6%
same,growth inhibition,[1]; at 3.7 µM,-15%
same,growth inhibition,[1]; at 11.0 µM,6%
same,growth inhibition,[1]; at 33.0 µM,15%
same,growth inhibition,[1]; at 100.0 µM,30%
same,growth inhibition,[2]; [16],25%
same,growth inhibition,[2]; [17],73% (active)
same,growth inhibition,[2]; at 50.0 µM,83.3% (active)
same,growth inhibition,[3]; at 1.2 µM,-11%
same,growth inhibition,[3]; at 3.7 µM,2%
same,growth inhibition,[3]; at 11.0 µM,9%
same,growth inhibition,[3]; at 33.0 µM,67%
same,growth inhibition,[3]; at 100.0 µM,88% (active)

# From PubChem BioAssay (NCI)
